Measured values published in PubChem BioAssay (NCATS).
Results filed as inconclusive are left out. Unmarked numbers belong to inactive results. Calls come from the whole dose curve; as a rule, active = well fitted inhibition curve with a large enough effect; inconclusive = small, poorly fitted or top-dose-only effect; inactive = flat fitted curve, though single readings scatter.

The compounds below were run against Calcium and integrin-binding protein 1 (Homo sapiens) (UniProt Q99828) (assay: Primary qHTS for Identification of Calcium Integrin Binding Protein 1 (CIB1) Competitor (AID 1508620; note: top concentration of the series differs between compounds)). Conditions: CIB1-GST / FITC-alphaIIb peptide fluorescence polarization; series mostly up to 57.7 µM; activity change, negative = inhibition: at the top concentration.
Method in brief: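 Fluorescence polarization competition: GST-tagged CIB1 (1 uM final) preincubated with compound 15 min at room temperature, then FITC-labelled alphaIIb peptide (100 nM final) added. After 15 min at room temperature, polarization read at Ex 480/Em 540.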
% is set by controls: 0 for no effect and ±100 for the full control effect.

Sequence of Calcium and integrin-binding protein 1 (Homo sapiens) (Q99828 whole entry, looked up): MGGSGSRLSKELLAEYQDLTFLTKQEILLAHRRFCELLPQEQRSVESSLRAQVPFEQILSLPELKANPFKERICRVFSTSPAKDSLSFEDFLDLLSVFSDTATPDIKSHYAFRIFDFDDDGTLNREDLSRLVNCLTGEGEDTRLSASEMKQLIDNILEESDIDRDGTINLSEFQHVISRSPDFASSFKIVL

| SMILES | activity change, negative = inhibition |
| --- | --- |
| C=C1CC2C3(C)C(O)CC(=O)C(C)(C)C3C(O)C(OC(C)=O)C2(C)C2C(=O)OC(C)(C(=O)OC)C(=O)C12C (configuration not stated) | -4.86% |
| CC1(C)CC[C@]2(C(=O)O[C@@H]3O[C@H](CO)[C@@H](O)[C@H](O)[C@H]3O)[C@H](O)C[C@]3(C)C(=CCC4[C@@]5(C)CC[C@H](O[C@@H]6OC[C@@H](O)[C@H](O)[C@H]6O)[C@@](C)(C(=O)O)C5CC[C@]43C)[C@@H]2C1 (some centres not stated) | 1.01% [at 30.2 µM] |
| COc1ccccc1N1CCN(CCCCNC(=O)c2ccc(-c3cscn3)cc2)CC1 | -3.69% [at 114 µM] |
| CC1CCCCCCCc2cc(O)cc(O)c2C(=O)O1 (configuration not stated) | 0.134% [at 114 µM] |
| CC(C)(C)NS(=O)(=O)c1ccc(-c2ccc3[nH]nc(N)c3c2)cc1 | -5.17% [at 114 µM] |
| CC(O)C(=O)/C=C/C=C/C(=O)OC1C=C2COC(=O)C2(O)C2(C)CCCC(C)(C)C12 (configuration not stated) | -5.7% |
| Cc1nnc(-c2ccc3occ(-c4ccc(S(C)=O)cc4)c3c2)o1 (configuration not stated) | 0.238% [at 114 µM] |
| C=C(C)[C@H]1CC[C@]2(C(=O)O)CC[C@]3(C)C(CCC4[C@@]5(C)CCC(=O)C(C)(C)C5CC[C@]43C)C12 (some centres not stated) | -12.1% |
| NCCCCN(Cc1nc2ccccc2[nH]1)[C@H]1CCCc2cccnc21 | -0.368% |
| CCC(C)/C=C(C)/C=C/C1=CC2=C(Cl)C(=O)C(C)(O)C(=O)C2(O)C(OC)O1 (configuration not stated) | 48% |
| CC1OC(OC2CCC3(C)C(CCC4(C)C3C=CC35OCC6(CCC(C)(C)CC63)CCC45C)C2(C)CO)C(OC2OC(CO)C(O)C(O)C2O)C(O)C1OC1OC(CO)C(O)C(O)C1O (configuration not stated) | -6.19% [at 30.2 µM] |
| C=C1C(=O)O[C@@H]2C[C@]3(C)[C@@H](CCC(C)=O)[C@@H]3C[C@H]12 | 2.23% [at 114 µM] |
